A number with no mark means an inactive call. The rule behind the calls is not given here.

The test can be described thus: PLAP enzyme activity inhibition – biochemical, colorimetric, counter-screen, dose response (AID 779). To be noted: colorimetric OD read-out. On the technique in general: The purpose of a counterscreen is to sort out artefacts and off-target activity.
Turning to `CCC(C)COC(=O)C(C#N)c1nc2ccccc2nc1N1CCCCC1` (stereo unspecified), the IC50 (in general, the concentration that inhibits the measured activity by half) was more than 50 µM. In the case of `Cn1cc([N+](=O)[O-])c(C(=O)Nc2ccc3c(c2)OCCO3)n1` it was more than 50 µM; in that of `Cc1ccc(C)c(N(CC(=O)N/N=C/c2ccc(-c3ccc([N+](=O)[O-])cc3)o2)S(=O)(=O)c2ccccc2)c1`, more than 50 µM.

With `C=CCn1c(=O)/c(=C/c2cc(OC)c(OC)c(OC)c2)s/c1=C(/C#N)c1nc2ccccc2n1C`, the IC50 was more than 50 µM.

Consider `CC(=O)N(c1ccc2oc(=O)sc2c1)S(=O)(=O)c1ccccc1`, for which the IC50 is more than 50 µM.

`CC1CCCN(c2nc3ccccc3nc2C(C#N)C(=O)OC2CCCCC2)C1` (stereo unspecified): the IC50 is more than 50 µM. In the case of `CCCSC1=N/C(=C\C=C\c2ccco2)C(=O)S1` it was more than 50 µM; in that of `O=[N+]([O-])c1ccc(N(c2ccccc2)c2ccccc2)cc1`, more than 50 µM. For the molecule `CCCCCn1nc(-c2ccccc2)c2nc3ccccc3nc21`, the IC50 was more than 50 µM. As for `CC(C)CC(C(=O)Nc1oc(-c2ccco2)c(-c2ccco2)c1C#N)N1C(=O)c2ccccc2C1=O` (stereo unspecified), the figure is more than 50 µM. In the case of `CCSC1=N/C(=C\c2ccc(-c3ccccc3[N+](=O)[O-])o2)C(=O)S1` it was more than 50 µM.

Take `C=CCn1c(SCC(=O)Nc2ncc(Cc3cc(C(F)(F)F)ccc3Cl)s2)nnc1-c1ccncc1`: the IC50 is more than 50 µM. As for `CS(=O)(=O)N(CC(=O)Nc1cccc(Cl)c1)c1ccccc1Cl`, the figure is more than 50 µM. On to `Cc1ccc2cc(C=C(C#N)C#N)c(N3CCCCC3)nc2c1`, for which the IC50 was more than 50 µM. In the case of `O=C(NCc1ccccc1)c1ccc2nc(-c3ccco3)c(-c3ccco3)nc2c1` it was more than 50 µM; in that of `CCOC(=O)C(C(=O)OCC)c1cc(Br)c2noc3c2c1C(=O)c1ccccc1-3`, more than 50 µM; in that of `CC(C)C1Cc2c(C#N)c(N)sc(=S)c2CO1` (stereo unspecified), more than 50 µM. As for `CSc1nc(SCCO)c2sc3nc(-c4ccco4)c4c(c3c2n1)CC(C)(C)OC4`, the figure is more than 50 µM; as for `COc1ccccc1N1CSC2=C(C#N)C(c3ccc(SC)cc3)CC(=O)N2C1` (stereo unspecified), more than 50 µM; as for `CSc1ccccc1N=Cc1nc(-c2ccccc2)oc1O`, more than 50 µM. In the case of `COc1cc(/C=C2\SC(=S)N(Nc3ncc(C(F)(F)F)cc3Cl)C2=O)cc(OC)c1OC` it was more than 50 µM; in that of `Cc1nc(C)c(C(=O)Nc2nc3c(C)cccc3s2)o1`, more than 50 µM. For the molecule `CCN1/C(=C/c2ccc3cccc(C)c3[n+]2CC)Sc2ccccc21`, the IC50 is more than 50 µM.

On to `O=C(/C=C/c1ccccc1)c1cc(Br)ccc(=O)c1O`, for which the IC50 was more than 50 µM. `N#Cc1sc2nc(-c3cccs3)cc(-c3ccccc3)c2c1N`: the IC50 is more than 50 µM. In the case of `Cc1ccsc1/C=C/C1=Cc2c(sc(NC(=O)CSc3n[nH]c(N)n3)c2C#N)C(C)(C)C1` it was more than 50 µM; in that of `FC(F)(F)c1nnc2c(Sc3ccccn3)nc3ccccc3n12`, more than 50 µM; in that of `Cc1ccc(C2=N/C(=C\c3cccs3)C(=O)N2Nc2ccccc2)cc1`, more than 50 µM. In the case of `Cc1ccc(S(=O)(=O)/C(C#N)=C/c2c(N3CCOCC3)nc3ccccn3c2=O)cc1` it was more than 50 µM. As for `CCCOc1ccc(-c2nn(-c3ccccc3)cc2/C=C2\SC(=S)N(C3CCS(=O)(=O)C3)C2=O)cc1` (stereo unspecified), the figure is more than 50 µM; as for `CCCCCCOC(=O)C(C#N)c1nc2ccccc2nc1N1CCN(CC)CC1` (stereo unspecified), more than 50 µM.

Values taken from PubChem BioAssay AID779 (Sanford-Burnham Center for Chemical Genomics, 2007).
